Values joined by “and” are separate entries in the source; they are usually repeats but may differ in a detail not shown here. Identical values can stand only once. Records with an inconclusive call do not appear. A number with no mark means an inactive call. Active and inactive are the calls of the source. Calls follow the shape of the dose curve; as a rule, active = well fitted activation curve with a large enough effect; inconclusive = small, poorly fitted or top-dose-only effect; inactive = no such curve, though single readings can be large or run the other way.
Potency is read from the fitted curve at half-maximal effect.

The nature of this assay: qHTS for small molecules that induce genotoxicity in ELG1 expressing cells: Confirmatory Assay for Cherry-picked Compounds. Also: nearly all actives have a fitted effect of over 35% in size. As to activation: % of control where 0% means no effect. The settings on record: ELG1-luciferase reporter cells, luminescence, 16 h; series mostly up to 46.1 µM; activation: at the top concentration. The essentials:
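Activation readout: ONE-Glo luciferase signal from ELG1 reporter cells, 2,000 per well, after 16 hr compound incubation at 37 C. Increased ELG1-driven luminescence reflects genetic stress.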
For orientation: qHTS replaces the single test concentration by a dilution series.
Take `O=c1cc(-c2ccccc2)oc2ccc(Br)cc12`: the Potency is 11.2 µM (active).
Take `Cc1ccc2nc(-c3ccc(C)c(NC(=O)COc4ccc(Br)cc4)c3)oc2c1`: the Potency was 2.5 µM (active).
Regarding `C(=C\c1c[nH]c2ccccc12)/c1ccc2ccccc2n1`, the Potency was 0.141 µM (active).
As for `Oc1ccc(/C=C/c2c(F)cccc2F)c2cccnc12`, the Potency is 9.96 µM (active).
Take `O=C(COc1ccccc1F)Nc1ccc(-c2nc3ccccc3s2)cc1`: the Potency was 5 µM (active).
`Cc1ccc2c(c1)C/C(=C/c1ccc(N(C)C)cc1)C2=O`: the Potency is 7.05 µM (active).
With `NC(=O)C1CCN(c2cc(-c3ccc4c(c3)OCCCO4)ncn2)CC1`, the Potency was 9.96 µM (active).
`Cc1ccccc1NC(=O)CSc1nc2ccccc2o1`: the “activation” value was 23.9%.
`COc1ccc([C@H]2Cc3cc(O)cc(O)c3C(=O)O2)cc1O`: the Potency is 11.2 µM (active).
`CCOC(=O)N1CCN(C(=O)CSCC(=O)Nc2nc(-c3ccccc3)cs2)CC1`: the “activation” value is -28.1%.
Turning to `Nc1ccc(/C=C/c2ccc3cccnc3c2)cc1`, the Potency was 0.5 µM (active).
On the same count and under the same terms, for `O=C(CSc1nnc(-c2cccnc2)o1)Nc1ccccn1` the value was 9.12 µM (active) and 8.89 µM (active).
In the case of `COc1cc(C)c2c(=O)cc(-c3ccccc3)oc2c1`, the Potency is 6.28 µM (active).
On the same count and under the same terms, for `COc1cccc(/C=C/c2cnc3ccccc3n2)c1OC` the value was 0.397 µM (active); for `O=S(=O)(c1ccc2ccccc2c1)N1CCN(S(=O)(=O)c2c(F)cccc2F)CC1`, 14.1 µM (active); for `CN(C)c1ccc(-c2cc3ccccc3c(=O)o2)cc1`, 0.445 µM (active).
Take `N#C/C(=C\c1cccnc1)c1ccccn1`: the “activation” value is 15.8%.
On the same count and under the same terms, for `O=C(CSc1nnc(-c2ccc(F)cc2)o1)Nc1ccc(S(=O)(=O)N2CCCCCC2)cc1` the value was 7.03%.
With `CC(=O)Nc1ccc(/C=C/c2sc3ccccc3[n+]2CCCCI)cc1`, the Potency was 22.3 µM (active).
Regarding `O=C1/C(=C/c2ccc(O)c(O)c2)Oc2ccccc21`, the Potency is 6.28 µM (active).
The same measure, in the same setting: for `COc1ccc(-c2cnc(-c3cccnc3)o2)cc1` the value was 15.8 µM (active).
On the same count and under the same terms, for `Cn1cccc1C(=O)OCC(=O)Nc1ccc2c(c1)OCCO2` the value was 0.706 µM (active).
Take `COc1cccc2c1C(=O)/C(=C\c1ccc(N(C)C)cc1)C2`: the Potency was 3.15 µM (active).
Take `O=C(CSCC(=O)N1CCN(c2ccccc2)CC1)Nc1nc(-c2ccc(Cl)s2)cs1`: the “activation” value was -28.8%.
As to `Cc1noc(C)c1-c1ccc2ncnc(NCc3ccc(F)c(F)c3)c2c1`, the Potency was 15.8 µM (active).
As to `Cc1ccc(S(=O)(=O)Nc2cc3c4c(c2)CCN4C(=O)CC3)cc1`, the Potency is 22.3 µM (active).
As to `COc1ccc(OCC(=O)Nc2ccc(-c3nc4cc(C)c(C)cc4o3)cc2)cc1`, the Potency was 813 nM (active) and 1.12 µM (active).
For `COc1ccc(C2CC(c3ccncc3)=NN2c2ccc(S(N)(=O)=O)cc2)cc1` (stereo not drawn), the Potency was 17.7 µM (active).
The same measure, in the same setting: to `COc1ccccc1NC(=O)CSc1nnc(-c2ccccc2)o1` belongs 2.5 µM (active).
On to `O=C(N[C@H]1/C=C\[C@@H](O)CCCC1)OCc1ccccc1`, for which the Potency was 9.96 µM (active).
Still for that read-out and setting: to `CN(C)c1ccccc1-c1csc(N2CCC(C(N)=O)CC2)n1` belongs 1.99 µM (active).
Turning to `CC1CCC(NC(=O)CN2C(=O)NC(C)(C)C2=O)CC1` (stereo not drawn), the “activation” value was 24.4%.
Regarding `COc1cccc(-c2cc(NCc3cccs3)ncn2)c1`, the Potency is 3.97 µM (active).
On to `N#Cc1cc2cc3c(cc2nc1SCC(=O)N1CCOCC1)OCCO3`, for which the Potency is 0.889 µM (active).
In the case of `CN(C)c1cccc(-c2ccnc(N3CCC(C(N)=O)CC3)n2)c1`, the Potency was 0.5 µM (active).
In the case of `CC(=O)c1c(C)[nH]c(C(=O)Nc2cccc(S(=O)(=O)N3CCCC3)c2)c1C`, the Potency is 15.8 µM (active).
Regarding `CN(C)c1ccc(/C=C2\C=Cc3ccccc32)c(F)c1`, the Potency is 1.41 µM (active).
As to `O=c1[nH]c(=O)n([C@@H]2O[C@H](CO)[C@@H](O)[C@H]2O)cc1F`, the Potency is 3.97 µM (active).

Source of the values: PubChem BioAssay AID720565 (National Center for Advancing Translational Sciences (NCATS), 2013).
